# The list is not random: actives were taken first. Their share in the collection is about 1.3%.
# AMA1 RON2 block – inhibitors of Plasmodium falciparum AMA1-RON2 interaction. AlphaScreen AMA1-biotinylated RON2 peptide binding. Potency, µM (highest dose often 58.2 µM), inactives show top-dose activity change, negative = inhibition, actives largely listed as inhibitors. actives 0.2% (n = 360,000);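 also: 0% = vehicle wells and -100% = peptide control; nearly all actives have a fitted effect of over 45% in size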
#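 AMA1 (3D7) with his tag at 25 nM final met compounds first, then biotinylated RON2 peptide at 25 nM; detection used donor plus acceptor beads, 10 µg/mL apiece, read by AlphaScreen after 30 min at room temperature.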
# Giardia FBPA inh-1 – inhibitors of Giardia lamblia fructose-1,6-bisphosphate aldolase | Potency, µM (doses to about 59.6 µM), for the others: top-dose activity, negative = inhibition, hits mostly inhibitors | actives 0.71% (n = 290,000) | A8B2U2 | purified Giardia FBPA; also: nearly all actives have a fitted effect of over 55% in size
# Target sequence (A8B2U2 whole entry, looked up): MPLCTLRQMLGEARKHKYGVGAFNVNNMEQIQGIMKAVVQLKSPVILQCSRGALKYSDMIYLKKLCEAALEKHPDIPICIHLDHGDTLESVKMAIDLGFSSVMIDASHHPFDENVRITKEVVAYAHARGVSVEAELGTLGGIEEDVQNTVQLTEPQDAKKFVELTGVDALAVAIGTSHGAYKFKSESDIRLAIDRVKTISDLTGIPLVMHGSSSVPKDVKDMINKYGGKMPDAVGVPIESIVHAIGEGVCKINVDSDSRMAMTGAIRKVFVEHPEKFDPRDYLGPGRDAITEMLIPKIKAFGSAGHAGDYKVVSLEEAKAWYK
#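 40 nM FBPA preincubated 10 min at RT with compound (up to 57.5 uM final), then substrate plus GAPDH/TPI/NAD/arsenate coupling and diaphorase/resazurin added. Fluorescence read after 20 min at RT, 525/598 nm.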
# LmPK inhibitor – blocks Leishmania mexicana pyruvate kinase activity | purified LmPK, Kinase-Glo ATP luminescence, 1 h | actives 0.37% (n = 290,000) | Potency, µM (series often up to 57.5 µM), for inactives: top-dose activity change, negative = inhibition, usual class: inhibitors | AID 1721
#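 Kinase-Glo luminescence read after 1 h RT reaction of 0.1 nM LmPK with 0.5 mM PEP and 0.1 mM ADP. Activity scaled between uninhibited and enzyme-free controls.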
# AmpC inh no detg – inhibitors of E. coli AmpC beta-lactamase without detergent; AmpC nitrocefin hydrolysis, absorbance 480 nm, 0.0001% Triton; Potency, µM (doses to about 57.1 µM), for the others: at the top dose activity change, negative = inhibition, most hits filed as inhibitors; actives 0.52% (n = 330,000); AID 485341;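 also: plate controls were no compound for no effect and no enzyme for full effect; nearly all actives have a fitted effect of over 20% in size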
#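 20 mM phosphate pH 7.0 + 0.01% (detergent screen) or 0.0001% Triton X-100; 5.3 nM AmpC reagent; cpd preinc 15 min RT; nitrocefin (800 uM stock) to start; A480 q20 s × 4 min; Activity was normalised to no-enzyme and no-compound control wells.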
# AmpC detergent – AmpC beta-lactamase inhibition with detergent present | P00811 | AmpC hydrolysis of nitrocefin, absorbance 480 nm, 0.01% Triton | Potency, µM (top dose mostly 114 µM), inactives show top-dose activity change, negative = inhibition, usual class: inhibitors | actives 0.041% (n = 370,000);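 also: 0% = no-compound wells and -100% = no-enzyme wells; nearly all actives have a fitted effect of over 25% in size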
#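 AmpC (5.3 nM in the dispensed reagent) in 20 mM phosphate pH 7.0 with 0.01% (detergent screen) or 0.0001% Triton X-100 was preincubated with compounds for 15 min at room temperature. Nitrocefin was then added from an 800 uM solution, and hydrolysis was followed at 480 nm.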
# Giardia growth – Giardia lamblia growth inhibition | Potency, µM (series often up to 57.5 µM), inactives show top-dose activity change, negative = inhibition, usual class: inhibitors | shares compounds with Giardia FBPA inh-1 | actives 5% (n = 1,500) | Giardia lamblia trophozoite growth inhibition | AID 2785;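 also: trophozoites exposed to compound for 48 h at 37 °C; nearly all actives have a fitted effect of over 70% in size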
# Mammal cell tox – toxic to mammalian cells in Giardia aldolase counter-screen; AID 2786; actives 4% (n = 1,500); mammalian cell viability counter-screen, qHTS; shares compounds with Giardia FBPA inh-1; Potency, µM (titrated, usually from 57.5 µM), for the others: at the highest dose viability change, negative = toxicity, hits mostly inhibitors;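 also: Chinese hamster ovary cells used as mammalian cytotoxicity surrogate; viability measured as cellular ATP by luminescence; compound exposure lasted 48 h before reading; nearly all actives have a fitted effect of over 60% in size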
# Giardia FBPA inh-2 – confirmation of Giardia fructose-bisphosphate aldolase inhibitors. shares compounds with Giardia FBPA inh-1. purified Giardia aldolase enzyme activity, qHTS. Potency, µM (top dose mostly 57.5 µM), for inactives: top-dose activity change, negative = inhibition, hits mostly inhibitors. actives 5% (n = 1,500). AID 2787; also: nearly all actives have a fitted effect of over 45% in size
# Rabbit FBPA inh – rabbit FBP aldolase inhibition by Giardia aldolase hits. shares compounds with Giardia FBPA inh-1. Rabbit muscle FBPA enzyme inhibition, selectivity counter-screen. Potency, µM (doses to about 57.5 µM), inactives show top-dose activity, negative = inhibition, most hits filed as inhibitors. actives 4% (n = 1,500). AID 2794; also: nearly all actives have a fitted effect of over 60% in size
# GAPDH counter – GAPDH inhibition flagged for Giardia aldolase hits; shares compounds with Giardia FBPA inh-1; Potency, µM (highest dose often 57.5 µM), inactives show top-dose activity change, negative = inhibition, most hits filed as inhibitors; actives 6% (n = 1,500); GAPDH coupling enzyme counterscreen, biochemical, qHTS; also: nearly all actives have a fitted effect of over 55% in size
# The depositor's hits bear a star; ? = inconclusive; · = no result given; [ ] = another dose, or the depositor's remark. Calls follow the shape of the dose curve; as a rule, active = well fitted curve in the direction sought with a large enough effect; inconclusive = small, poorly fitted or top-dose-only effect, or another doubt; inactive = no such curve, though single readings can be large; an effect the other way counts as inactive or inconclusive. Unless noted, % is scaled to controls: 0 for no effect and ±100 for the full control effect; potency is read from the fitted curve at half-maximal effect.
SMILES,AMA1 RON2 block,Giardia FBPA inh-1,LmPK inhibitor,AmpC inh no detg,AmpC detergent,Giardia growth,Mammal cell tox,Giardia FBPA inh-2,Rabbit FBPA inh,GAPDH counter
CCCCN1CCc2[nH]c(=S)[nH]c(=O)c2C1,13.9%,15.8µM*,-2.7%,1.0%,?,?,-2.7%,4.8%,-2.9%,2.2%
O=[N+]([O-])c1ccccc1/C=C/CN1CCN(Cc2ccc3c(c2)OCO3)CC1,-20.0%,11.2µM*,-4.4%,19.0%,-16.0%,-8.0%[10.4 µM],7.3%,-7.0%,-0.4%,8.5%
C#CCNC(=O)c1csc([C@@H]2O[C@H](CO)[C@@H](O)[C@H]2O)n1,0.7%,·,·,·,·,·,·,·,·,·
c1ccc(-c2n[nH]c(-c3ccccn3)n2)nc1,?,3.15µM*,15.8µM*,-5.8%,?,-25.4%[38.3 µM],-29.2%,9.1%,-8.1%,-12.0%
CC(=O)N1CCN(CC(O)COc2ccc(Br)cc2)CC1 (configuration not stated),?,28.2µM*,1.2%,-0.8%,-11.0%,?,8.1%,3.9%,13.5%,2.5%
O=C(NC(=S)Nc1ccccc1Cl)c1cncc(Br)c1,28.4%,6.31µM*,1.7%,-25.6%,-7.8%,?,27.3%,3.0%,-0.2%,-11.0%
CCNc1nc(NC(C)C)nc(NS(=O)(=O)c2ccc(C)cc2)n1,-3.3%,28.2µM*,-1.4%,-36.6%,?,-20.2%,-1.7%,?,?,39.8µM*
CC[C@H](C)[C@H](NC(=O)[C@H](Cc1ccc(O)cc1)NC(=O)[C@H](Cc1cnc[nH]1)NC(=O)[C@H](CCCNC(=N)N)NC(=O)[C@H](CC(C)C)NC(=O)[C@H](C)NC(=O)[C@H](CO)NC(=O)[C@H](Cc1ccc(O)cc1)NC(=O)[C@H](Cc1ccc(O)cc1)NC(=O)[C@H](CCCNC(=N)N)NC(=O)[C@H](C)NC(=O)[C@H](CCSC)NC(=O)[C@H](CC(=O)O)NC(=O)[C@H](CCC(=O)O)NC(=O)[C@H](C)NC(=O)[C@@H]1CCCN1)C(=O)N[C@@H](CC(N)=O)C(=O)N[C@@H](CC(C)C)C(=O)N[C@H](C(=O)N[C@H](C(=O)N[C@@H](CCCNC(=N)N)C(=O)N[C@@H](CCC(N)=O)C(=O)N[C@@H](CCCNC(=N)N)C(=O)N[C@@H](Cc1ccc(O)cc1)C(N)=O)[C@@H](C)O)[C@@H](C)CC,·,3.7%,·,·,·,·,·,·,·,·
COC(=O)[C@@]12C[C@@H](CC(=O)N3CCN(C(=O)c4ccco4)CC3)C(=O)N(Cc3ccccc3)C1=CCC(C)(C)C2,-11.3%,·,·,·,·,·,·,·,·,·
C/C(CS(=O)(=O)c1ccc(Cl)cc1)=N/NC(N)=S,22.5%,15.8µM*,1.0%,-18.9%,-9.2%,2.4%[10.4 µM],-7.6%,2.9%,7.3%,4.5%
CN(C)c1ccc(NC2=C(Cl)C(=O)c3ccccc3C2=O)cc1,7.94µM*,?,-28.5%,-14.2%,?,11.3µM*,32.6µM*,?,?,3.66µM*
CC1CCN(C(=S)NC(=O)c2cccc([N+](=O)[O-])c2)CC1,75.7%,·,-4.6%,-13.7%,6.5%,·,·,·,·,·
Cc1ccc(Nc2cc(C)c3c(O)cccc3n2)cc1C,-2.6%,?,-1.5%,-45.5%,-6.3%,6.2%[38.3 µM],-1.4%,?,?,20.6µM*
Cc1nnc(SCC2=C(C(=O)O)N3C(=O)C(NC(=O)c4cc(F)c(F)cc4Cl)C3SC2)s1 (configuration not stated),13.5%,19.9µM*,0.7%,-37.0%,?,?,-2.9%,1.8%,11.1%,9.2%
COc1cc(N=c2ssnc2Cl)cc(OC)c1,3.4%,15.8µM*,-21.7%,-14.8%,-2.2%,-3.3%[10.4 µM],-9.2%,-2.8%,-11.2%,16.3%
O=C(Nc1ccc(Cl)cc1)N1CCN(c2ccc3nnc(-c4ccc(F)cc4)n3n2)CC1,12.3%,-6.9%,1.1%,147.7%,-9.6%,·,·,·,·,·
C[n+]1cccc2c(Br)ccc([O-])c21,-22.0%,0.177µM*,-5.7%,2.9%,-5.3%,20µM*,-15.8%,3.98µM*,12.6µM*,4.47µM*
Cc1cc(O)c(C(c2ccc(Cl)cc2)N2CCN(c3ccccc3)CC2)c(=O)n1Cc1ccco1 (configuration not stated),·,·,·,·,15.0%,·,·,·,·,·
